ALR H2O2 inh = inhibitors of human sulfhydryl oxidase ALR | P55789 | purified ALR, DTT oxidation, H2O2 HRP-luminol luminescence | inhibition, % (test concentration not listed) | 3.8% of 290,000 active;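 active = mean replicate inhibition above about 79%, with every replicate also reaching it, limit read from the data; inconclusive = only one of the two criteria met; inactive = mean below limit and not every replicate reaching it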
Efflux pump inh = blocks antifungal efflux pumps in multiplex yeast assay; S. cerevisiae Candida pump triplex, Nile Red efflux; inhibition, % at 10 µM; 0.44% of 330,000 active; AID 485275;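 active = plate passing quality check with inhibition over a set limit, or well fluorescence over plate mean plus 4 SD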;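 also: Nile Red retained in pooled yeast measured as flow cytometry median fluorescence; higher means more Nile Red kept so more efflux inhibition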
UBC9 SUMO inh = SUMOylation inhibition; inhibition, % at 35 µM; P63279; HTRF SUMOylation assay, SAE1/SAE2 + UBC9, in vitro; 0.36% of 290,000 active; in the data active = inhibition above about 50%, passing the limit was not always enough; inconclusive = no clear call, values can overlap the other calls
eIF4H FP inh = inhibitors of RNA binding by human eIF4H; inhibition, % at 35 µM; eIF4H fluorescence polarization binding assay; 0.94% of 290,000 active; AID 2012;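 also: calls also rest on retests at 20 µM and on dose response follow-up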
PABP polyA inh = blocks human PABP binding to poly(A) RNA; inhibition, % at 35 µM; 1% of 290,000 active; fluorescence polarization;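 also: calls also rest on retests at 20 µM and on dose response follow-up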
Target sequence (P11940 whole entry, looked up): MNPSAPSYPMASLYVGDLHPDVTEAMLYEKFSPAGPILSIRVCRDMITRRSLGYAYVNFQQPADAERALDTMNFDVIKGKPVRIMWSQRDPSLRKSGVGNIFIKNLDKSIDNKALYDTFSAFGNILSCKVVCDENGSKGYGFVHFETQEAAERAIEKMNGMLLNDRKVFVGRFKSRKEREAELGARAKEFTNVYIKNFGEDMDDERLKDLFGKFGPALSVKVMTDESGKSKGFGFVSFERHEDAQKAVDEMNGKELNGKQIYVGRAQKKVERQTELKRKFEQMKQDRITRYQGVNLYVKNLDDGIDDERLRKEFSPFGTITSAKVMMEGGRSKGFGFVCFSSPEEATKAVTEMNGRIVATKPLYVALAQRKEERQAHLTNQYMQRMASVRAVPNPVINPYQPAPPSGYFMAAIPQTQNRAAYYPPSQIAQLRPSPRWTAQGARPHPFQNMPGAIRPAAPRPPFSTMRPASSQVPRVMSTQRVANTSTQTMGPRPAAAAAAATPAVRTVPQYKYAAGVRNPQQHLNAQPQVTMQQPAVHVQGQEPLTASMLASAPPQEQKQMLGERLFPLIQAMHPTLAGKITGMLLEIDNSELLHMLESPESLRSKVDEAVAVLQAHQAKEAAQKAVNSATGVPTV
MLLE-PAM2 inh = inhibitors of microRNA-mediated deadenylation, human PABP1 MLLE binding. P11940. GST-MLLE / FITC-PAM2 fluorescence polarization. inhibition, % at 20 µM. 0.36% of 360,000 active. AID 588489; in the data active = inhibition above about 35%, passing the limit was not always enough
Each line names hits and unclear results; the compound was inactive in the other large screens. This is a sample that favours compounds with a hit; in the whole collection about 4.7% have one here. Unless noted, no rule for the calls is given here.

Cc1nn2c(N)c(-c3ccccc3)cnc2c1-c1ccccc1	none (no result: ALR H2O2 inh)
Cc1ccc(-n2cnc3cc(NCc4cccs4)ccc32)cc1	none
Cc1cccc(NC(=O)CSc2ccc(-c3ccco3)nn2)c1C	eIF4H FP inh 78, PABP polyA inh 15
CC(=O)Nc1ccc(SC[C@H](Cc2ccccc2)N2CC[C@@H](O)CCC2=O)cc1	ALR H2O2 inh 99, MLLE-PAM2 inh 41 (no result: UBC9 SUMO inh, eIF4H FP inh, PABP polyA inh)
O=C(CSc1nccn(-c2cccc(F)c2)c1=O)Nc1ccc(Cl)cc1F	ALR H2O2 inh 99.0
COc1ccccc1N1CCN(C(=O)/C=C/c2c(Cl)nc3ccccn23)CC1	none
COc1ccc2c(C(=O)CN3CCN(c4ccccc4)CC3)c[nH]c2c1	eIF4H FP inh 69, PABP polyA inh 70
CC(=O)c1cccc(-n2c(CCC(=O)O)ccc2-c2cccs2)c1	ALR H2O2 inh 89
CSc1nc(O)c(Nc2cccc(Cl)c2)c(=O)[nH]1	ALR H2O2 inh 88.7
CC(=O)Nc1ccccc1OCC(=O)NC(C)c1ccccc1 (stereo unspecified)	none
CCCCCOCC1CC(C/C(C)=N/NC(N)=S)C(=O)O1 (stereo unspecified)	none
c1coc(-c2nn3c(Cn4nnc5ccccc54)nnc3s2)c1	MLLE-PAM2 inh 38.1 (no result: ALR H2O2 inh)
N#Cc1c(-c2ccccc2)nc(SCC(=O)Nc2ccc(OC(F)(F)Cl)cc2)[nH]c1=O	ALR H2O2 inh 99
CCN(CC)c1ccc2c(c1)CCCN2	ALR H2O2 inh 97 (no result: MLLE-PAM2 inh)
COc1ccc(N2C(S)=C(C#N)C(=O)NC2c2ccc(OC)c(OC)c2)cc1 (stereo unspecified)	none
O=C(O)c1cccc(NC(=O)c2ccc3c(c2)C(=O)N(C2CCCCC2)C3=O)c1	none
O=c1cc(CN2CCN(Cc3ccc(F)cc3)C(CCO)C2)[nH]c2ccccc12 (stereo unspecified)	none (no result: ALR H2O2 inh)
COC(=O)c1ccc(-c2nc3cc(N)ccc3o2)cc1	ALR H2O2 inh 95
O=c1[nH]c(C2CCN(S(=O)(=O)c3ccc(C(F)(F)F)cc3)CC2)nc2c1nnn2Cc1cccc(F)c1	none (no result: ALR H2O2 inh)
Cc1cc2ccccc2n1CCNC(=O)C1CCCCC1	none
S=c1[nH]ncn1/N=C/c1cccs1	ALR H2O2 inh 97.0
CCOC(=O)C1=C(C)NC(C)=C(C(=O)OCC)C1C(=O)OCC(=O)N1CCOCC1	none (no result: UBC9 SUMO inh, eIF4H FP inh, PABP polyA inh)
O=C(CN1CCN(c2ccccc2O)CC1)Nc1ccc2c(c1)CCC2	eIF4H FP inh 2.2, PABP polyA inh 86.8
Cc1[nH]nc(-c2cccnc2)c1N=NN(C)C	none (no result: ALR H2O2 inh, Efflux pump inh, UBC9 SUMO inh, eIF4H FP inh, PABP polyA inh)
CC(=O)c1ccc(S(=O)(=O)NCC(=O)N2CCN(C/C=C/c3ccccc3)CC2)cc1	none (no result: UBC9 SUMO inh, eIF4H FP inh, PABP polyA inh)
CCC(=NCc1ccccc1)c1c(C(F)(F)F)[nH]n(-c2nc3ccccc3s2)c1=O	none
CC(O)/C=C/c1ccc2ccccc2n1 (stereo unspecified)	MLLE-PAM2 inh 38.3
COc1ccc(C(=O)N2CCN(c3cccc(C)c3C)CC2)cc1S(=O)(=O)NC1CC1	none (no result: ALR H2O2 inh, Efflux pump inh, UBC9 SUMO inh, eIF4H FP inh, PABP polyA inh)
S=C(Nc1ccc2nc(-c3ccccn3)c(-c3ccccn3)nc2c1)N1CCCCC1	UBC9 SUMO inh 69, PABP polyA inh 50 (no result: ALR H2O2 inh, Efflux pump inh)
Cc1cc(C)c(S(=O)(=O)/N=C2/C=C(Sc3ncn[nH]3)C(=O)c3ccccc32)cc1C	UBC9 SUMO inh 90, MLLE-PAM2 inh 45
O=C(CSc1nnc2n1CCCCC2)Nc1ccc(N2CCOCC2)cc1	ALR H2O2 inh 86
O=C(NNc1nc2c(F)cc(F)cc2s1)C1=COCCO1	ALR H2O2 inh 98
C=CCn1c(SCC(=O)c2ccc(CNC(C)=O)o2)nc2scc(C3CC3)c2c1=O	eIF4H FP inh 77.2 (no result: ALR H2O2 inh)
CN(C)CCNc1c(N)c(=O)oc2ccccc12	none
COc1ccccc1/C=C1\SC(=S)N(NS(=O)(=O)c2ccccc2)C1=O	none
COc1ccc2cc(CN(Cc3ccco3)C(=S)NCC3CCCO3)c(=O)[nH]c2c1 (stereo unspecified)	none
CN1c2ccccc2C(O)=C(C(=S)Nc2ccccc2)S1(=O)=O	none
COc1ccccc1NC(=O)Cc1cccs1	none
Cc1cc(C(=O)COC(=O)c2ccc(O)cc2)c(C)n1Cc1ccco1	eIF4H FP inh 74, PABP polyA inh active
Cc1nn(C)c(C(=O)N2CCOCC2)c1Cl	none
Cc1ccc(Nc2c(F)c(F)c(F)c(F)c2C(=O)O)cc1	ALR H2O2 inh 87.3
COc1ccccc1N1CCN(S(=O)(=O)c2ccc(F)cc2)CC1	none
O=C(NCCOc1ccccc1Cl)c1cccc2c1C(=O)c1ccc(Cl)cc1S2(=O)=O	none (no result: UBC9 SUMO inh, eIF4H FP inh, PABP polyA inh)
O=C(COC(=O)CCOc1ccccc1)NCc1ccco1	eIF4H FP inh 94, PABP polyA inh 67
Cc1nc2c(C(=O)NCCC(C)C)c[nH]n2c(=O)c1Cl	ALR H2O2 inh 95
CC(C)(C)N1CCC1CN (stereo unspecified)	none (no result: ALR H2O2 inh, Efflux pump inh)
Cc1ccc(-n2nc3c(=O)n(CC(=O)NC4CCCCCC4)nc(C)c3c2C)cc1	none
Cc1ccccc1NCCC(=O)Nc1ccc(Cl)cc1	ALR H2O2 inh 98
CCCCn1c(SCC(=O)NC(C)CC)nc2ccc(N3CCOCC3)cc2c1=O (stereo unspecified)	none
COc1ccc(-n2c(SCC(=O)Nc3ccccc3)nnc2-c2ccoc2C)cc1	ALR H2O2 inh 95.7 (no result: UBC9 SUMO inh, eIF4H FP inh, PABP polyA inh)
Cc1ccc(C(=O)Nc2ccc(Nc3ccccc3)cc2)c(Cl)c1	none
Cc1cc(O)ccc1N/C=C1\CCCC1=O	eIF4H FP inh 81
Oc1ccc(N2CCN(Cc3nc4ccccc4[nH]3)CC2)cc1	ALR H2O2 inh 98.7
CCOc1cc(/C=N/O)ccc1OCc1ccc(C)cc1	ALR H2O2 inh 98
O=c1[nH]c2ccccc2nc1C(F)(F)C(F)F	none
O=C1CC(C(=O)Nc2ccc(Cl)cc2[N+](=O)[O-])C2(CCCCC2)O1 (stereo unspecified)	none
COc1ccccc1Cc1c(-c2ccc(C#N)cc2)nc2c3ccccc3ccn12	none (no result: ALR H2O2 inh, Efflux pump inh, UBC9 SUMO inh, eIF4H FP inh, PABP polyA inh)
COC(=O)c1ccc2c(=O)n(CCCCCC(=O)NC(C)C)c(=O)[nH]c2c1	none
CC(C)N1CC2(CC(c3ccc(Cl)cc3Cl)=NO2)CN1C(=O)c1ccc(C(C)(C)C)cc1 (stereo unspecified)	none (no result: ALR H2O2 inh, Efflux pump inh, UBC9 SUMO inh, eIF4H FP inh, PABP polyA inh)
CC(=O)N1CCN(c2ccc(NCc3ccc(C)s3)cc2)CC1	ALR H2O2 inh 98.7
Cc1ccc(Cn2c(N/N=C/c3ccncc3)nc3c2c(=O)n(C)c(=O)n3C)cc1	ALR H2O2 inh 97
COC(=O)c1ccc(C(=S)NCC2(N(C)C)CCCCC2)cc1	none
Cc1sc2nc(CSCC(=O)NC3(C#N)CCCCC3)[nH]c(=O)c2c1C	ALR H2O2 inh 95 (no result: UBC9 SUMO inh, eIF4H FP inh, PABP polyA inh)
O=C1NC(=S)S/C1=C\C=C\c1ccc([N+](=O)[O-])o1	UBC9 SUMO inh 86, eIF4H FP inh 95, PABP polyA inh 91 (no result: ALR H2O2 inh, Efflux pump inh)
CSc1nc(O)c(Nc2ccccc2)c(=O)[nH]1	none (no result: ALR H2O2 inh, Efflux pump inh, UBC9 SUMO inh, eIF4H FP inh, PABP polyA inh)
CC(C)[C@H](NC(=O)c1ccccc1)C(=O)OCC(=O)c1ccccc1F	ALR H2O2 inh 88
COc1ccccc1NS(=O)(=O)c1cc(NC(=O)CCNC(C)=O)ccc1N1CCCCC1	none (no result: UBC9 SUMO inh, eIF4H FP inh, PABP polyA inh)
Cc1ccc(C2CC2c2n[nH]c(=S)n2-c2ccc(C)cc2)cc1 (stereo unspecified)	none
CCN1C(=O)/C(=C/C=C2/CCCN2C)OC1=S	ALR H2O2 inh 98, eIF4H FP inh inconclusive, PABP polyA inh inconclusive
CN(Cc1cccc(F)c1)C(=O)c1ccccc1Sc1ccccc1C#N	none
